According to PubChem BioAssay (NCI):
Compounds without any hit were thinned out: in the full panel of roughly 83,000, 20% have a hit.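 Results are percent growth after 48 hours of single-concentration exposure. 100 means growth as in untreated cells, lower positive values show inhibition; negative values down to -100 show cell death.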 Values without a mark were called inactive. Activity calls are given as the source filed them. Rule for the calls: active = growth percent below 10; inactive = the rest.

Tests used:
Assay in all cases: NCI-60 one-dose screen, 48 h (100 = growth as untreated, 0 = no growth, -100 = all killed)
Settings in all cases: 10 µM unless noted
SK-MEL-2 melanoma = system: SK-MEL-2 melanoma
SN12C renal = system: SN12C renal
UO-31 renal = system: UO-31 renal
TK-10 renal = system: TK-10 renal
ACHN renal = system: ACHN renal
CAKI-1 renal = system: CAKI-1 renal
A498 renal = system: A498 renal
CCRF-CEM leukemia = system: CCRF-CEM leukemia
MOLT-4 leukemia = system: MOLT-4 leukemia

Compound | growth (SK-MEL-2 melanoma) | growth (SN12C renal) | growth (UO-31 renal) | growth (TK-10 renal) | growth (ACHN renal) | growth (CAKI-1 renal) | growth (A498 renal) | growth (CCRF-CEM leukemia) | growth (MOLT-4 leukemia)
COc1ccc(-c2cc(/C=C3\C(=O)Nc4ccc(Cl)cc43)[nH]n2)cc1 | 51.2% | 63.1% | 64.4% | 86.9% | 56.7% | 65.8% | 65.7% | 35.5% | 25.1%
CC1(C)OCC2OC3(C(=O)O)OC(C)(C)OC3C2O1 (centres undefined) | 105% | 106% | 94.2% | 102% | 103% | 103% | 93.6% | 108% | 97.9%
CCCCCCCCCCCCCCCC[N+]1(CC)CCCC1 | -59.2% (active) | -16.7% (active) | 38.3% | -59.1% (active) | 9.99% (active) | -41.8% (active) | -9.64% (active) | -67% (active) | -67.3% (active)
Cc1cc(Nc2nc(N3CCNCC3)nc3ccccc23)n[nH]1 | 53.6% | 76.1% | 64.3% | 60.5% | 41.5% | 20.1% | 45.3% | 108% | 101%
COc1cc(-c2c3sc(=O)[nH]c3nc3c2c(=O)[nH]n3C(C)C)cc2c1OCO2 | 101% | 99.4% | 96.8% | 114% | 95.8% | 88.8% | 67.1% | 125% | 104%
COc1c(Cl)cc(Cl)cc1Cl | 117% | 100% | 88.4% | 109% | 112% | 126% | 96.5% | 110% | 91.4%
CN1CCCCC1CCN1c2ccccc2Sc2ccc(Cl)cc21 (centres undefined) | 71.2% | 71.8% | 30.1% | 69.3% | 58.2% | 59.9% | 74.9% | 39.3% | 41%
Cc1noc(C)c1-c1cc(O)cc(C(O)c2ccccc2)c1 (centres undefined) | 60.4% | 74.5% | 16.9% | 12.6% | 60.6% | 23.8% | -3.34% (active) | 46.7% | 58.8%
O=C(/C=C/c1ccc(Cl)cc1)/C=C/c1cc2ccccc2[nH]c1=O | 98.2% | 62.8% | 63.9% | 119% | 74% | 108% | 94.7% | 2.35% (active) | 15.7%
COc1ccc(C(=O)c2sc3nc(-c4ccccc4OC)ccc3c2N)cc1OC | 89.5% | 66.1% | 53.4% | 79.7% | 66.9% | 62.4% | 47.7% | 26.5% | -45% (active)
CCc1ccccc1NC(=O)c1sc2nc3c(cc2c1N)C(=O)CCC3 | 19.9% | 45.4% | 44.5% | 54.7% | 58.4% | 29.9% | -9.7% (active) | 13.6% | 24.4%
Cc1ccc2c(NCCCN(C)C)c3c(C)nn(C)c3nc2c1 | 44% | 42.9% | 26.5% | 28.4% | 27.2% | 14.5% | 28.3% | 31.7% | 10.7%
COc1cc(-c2cc(-c3nc4ccc(Cl)cc4[nH]3)[nH]n2)cc(OC)c1OC | 55.8% | 68.3% | 20.6% | 67.1% | 51.9% | 35.1% | 39.2% | 7.12% (active) | 4.79% (active)
COc1cccc(-n2cc(-c3nc(Nc4cc(C)[nH]n4)c4ccccc4n3)nn2)c1 | 50.9% | 41% | 15.4% | 33.3% | 24% | 2.59% (active) | 36.1% | 32.6% | 11%
COc1cc(OC)c(/C=C/c2cc[n+](C)c3ccccc23)c(OC)c1 | -8.65% (active) | 10.7% | 61% | 53.4% | 71.8% | 67.1% | 9.92% (active) | 7.13% (active) | 3.59% (active)
COc1c(C2CC(=O)Nc3c2cnn3Cc2ccco2)cc2c(c1OC)OCO2 (centres undefined) | 46.3% | 32.5% | 59.4% | 73.9% | 40.2% | 36.9% | -2.53% (active) | 10.1% | 1.51% (active)

Compound | growth (SK-MEL-2 melanoma) | growth (SN12C renal) | growth (UO-31 renal) | growth (TK-10 renal) | growth (ACHN renal) | growth (CAKI-1 renal) | growth (A498 renal) | growth (CCRF-CEM leukemia) | growth (MOLT-4 leukemia)
Cc1ccn2c(-c3csc(Nc4cccc(O)c4)n3)c(C)nc2c1 | 24.2% | 20.8% | 40.4% | 57.2% | 26% | 80.6% | 64.7% | 23.7% | -7.6% (active)
CN1CCCCC1CCN1c2ccccc2Sc2ccc(Br)cc21 (centres undefined) | 69.5% | 73.3% | 32.9% | 72.3% | 58.7% | 55.6% | 66.7% | 32.6% | 30.3%
NC(CC(=O)O)C(=O)OCc1ccccc1 (centres undefined) | 94.8% | 105% | 71.8% | 122% | 97.1% | 79.9% | 85.4% | 108% | 103%
Cc1ccc(C2CC3c4ccccc4C2C2CCCCN32)cc1 (centres undefined) | 88.2% | 90.3% | 91.7% | 97.1% | 97.8% | 95% | 139% | 92.2% | 94.8%
CC(=O)OCC(=O)C1CCC=CC1OC(C)=O (centres undefined) | 88.3% | 99.4% | 66.4% | 110% | 100% | 93.4% | 110% | 99.7% | 95.9%
CCCCCCCCCCCCN1CCCC(C)C1 (centres undefined) | 89.6% | 95.9% | 60.8% | 87.9% | 85.4% | 68.7% | 104% | 44.7% | 63.9%
Cc1cc(Nc2nc(N3CCOCC3)nc3ccccc23)n[nH]1 | 51.5% | 60.2% | 35.4% | 47.2% | 32.8% | 9.88% (active) | -13.4% (active) | 65.6% | 58.4%
CC(=O)Oc1cc2cnc3c4cc(OC(C)=O)c(OC(C)=O)cc4ccc3c2cc1OC(C)=O | 56.3% | 14.6% | -2.09% (active) | 21.8% | 15.3% | 6.51% (active) | -15.6% (active) | -6.55% (active) | -6.19% (active)
CCCCCC(=O)N(CCCC)CCCC | 124% | 96.3% | 78.5% | 109% | 101% | 92% | 127% | 99.1% | 105%
COC1C/C(=N\O)C2OC(c3ccccc3)OCC2O1 (centres undefined) | 93.3% | 104% | 87.2% | 112% | 108% | 97.9% | 89.9% | 96.1% | 97.6%
O=c1c2cccc3c(Nc4ccccn4)ccc(c32)c2nc3ccccc3n12 | 80.5% | 71.7% | 46.6% | 65.8% | 76.1% | 51.8% | 92.3% | 51.8% | 61.8%
CCOC(=O)/C=C/c1ccc(C(=O)OCC)[nH]1 | 47% | 80.7% | 72.1% | 62.6% | 64.9% | 35.5% | 49.8% | 82.8% | 75.8%
COc1cc(-c2cnc3nonc3n2)c(OC)c2c1OCO2 | 98.1% | 100% | 85.5% | 107% | 91.6% | 99.1% | 88.3% | 85.3% | 83.9%
Cc1cc(Nc2nc(-c3cccnc3)nc3ccccc23)n[nH]1 | 38.8% | 58.9% | 60.4% | 59.8% | 38% | 2.35% (active) | -19.7% (active) | 57.3% | 89.5%
CCCCCCCCOC(=O)CC[C@@H](C)[C@H]1CC[C@H]2[C@@H]3[C@H](OC(=O)CCN)C[C@@H]4C[C@H](OC(=O)CCN)CC[C@]4(C)[C@H]3C[C@H](OC(=O)CCN)[C@]12C | 126% | 77.6% | 105% | 136% | 96.2% | 108% | 131% | -37.5% (active) | 26.1%
